Reference: PubChem BioAssay (Tox21)
Inconclusive results are not listed. Unmarked numbers belong to inactive results. Calls of active or inactive are those of the source. The call rests on the fitted dose curve; in most records, active means well fitted cell-killing curve with a large enough effect in the repeat runs; inconclusive means weak or mixed curves, or effect the other way; inactive means flat fitted curve, though single readings scatter.

Assay: cAMP Responsive Elements (CRE) small molecule agonists, cell-based qHTS assay: qHTS cell viability counter screen (AID 2060914);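 further: viability read after 3 h of compound exposure; nearly all actives have a fitted effect of over 50% in size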
Settings: CRE-bla HEK293T viability, CellTiter-Glo luminescence, 5 h; series mostly up to 92.4 µM; activity change, negative = cytotoxicity: at the top concentration
Excerpt: National Center for Advancing Translational Sciences [NCATS]
Division of Preclinical Innovation [DPI]
U.S. Environmental Protection Agency [EPA]
National Institutes of Environmental Health Sciences [NIEHS]
National Toxicology Program [NTP]
U.S. Food and Drug Administration [FDA]
CREB (cyclic-AMP Responsive Element Binding Protein) is a cellular transcription factor. It binds to certain DNA sequences called cAMP Responsive Elements (CRE) and regulates the transcription of the genes. […] This cell line can be used to find agonists/antagonists of the cyclic AMP signaling pathway. The activation of the report gene under culture conditions can be detected by fluorescence intensity. This cell line has been used to screen the Tox21 10K compound library to identify agonists that induce oxidative stress. The cytotoxicity of the Tox21 compound library against the CRE-bla cell line was tested in parallel by measuring the cell viability using CellTiter-Glo assay (Promega, Madison, WI) in the same wells.
Tox21 Assay Protocol Summary:
CRE-bla Hek 293T cells were suspended in assay medium (DMEM containing 10% dialyzed FBS, 0.1 mM NEAA, 1 mM sodium pyruvate and 25 mM HEPES) and dispensed at 2,000 cells/5 uL /well into 1536-well black wall/clear bottom plates using a Multidrop Combi (ThermoFisher Scientific, Waltham, MA) dispenser. After the assay plates were incubated at 37 C/5% CO2 for 18 hrs, 23 nL of compounds dissolved in DMSO, positive controls or DMSO only was transferred to the assay plate by a pintool workstation (Kalypsys, San Diego, CA). After the plates were incubated at 37 C/5% CO2 for 3 hrs, 1 uL of LiveBLAzer B/G FRET substrate (Invitrogen, Carlsbad, CA) was added to each well using Bioraptr Flying Reagent Dispenser (FRD, Aurora Discovery, San Diego, CA). The plates were incubated at room temperature for 2 h, then fluorescence intensities were measured using an Envision plate reader (PerkinElmer, Shelton, CT) at Excitation 405nm, Emission 460nm and 530nm. The % activity was determined from the ratio of 460nm/530nm. For cell viability readout that measures cytotoxicity, 4 uL /well of CellTiter-Glo reagent was added into the assay plates using Bioraptr FRD. After 30 min incubation at room temperature, the luminescence intensity in the assay plates was measured using a ViewLux (PerkinElmer, Shelton, CT) plate reader.
On the % scale 0 is the no-effect control and ±100 the full control effect.

Row | Structure (SMILES) | activity change, negative = cytotoxicity | Potency
1 | CC1(C)[C@H]2CC[C@]1(C)[C@H](O)C2 | -1.72% | –
2 | Clc1cccc(C(c2ccc3nc[nH]c3c2)n2ccnc2)c1 (stereo not given) | -8.22% [at 42.5 µM] | –
3 | CC1(C)CC(N)CC(C)(CN)C1 (stereo not given) | – | inactive
4 | Cc1cccc(C)c1NC(=O)CN(CC(=O)O)CC(=O)O | -0.393% [at 42.5 µM] | –
5 | CCCCCC[C@@H](O)C/C=C\CCCCCCCC(=O)OC | -2.83% | –
6 | CCc1c(C(=O)O)c(=O)cnn1-c1ccc(Cl)cc1 | -0.755% | –
7 | CCCCCCCC/C=C\CCCCCCCC(=O)NCc1ccc(O)c(OC)c1 | -0.231% [at 42.5 µM] | –
8 | CN(C)CCCN | – | inactive
9 | CC(=O)c1ccc2ccc3ccccc3c2c1 | -25% | –
10 | CCCCC(CC)COC(=O)CCCCC(=O)OCC(CC)CCCC (stereo not given) | – | inactive
11 | CC1(C)S[C@@H]2[C@H](NC(=O)C(C(=O)O)c3ccccc3)C(=O)N2[C@H]1C(=O)O (stereo not given in full) | 5.26% [at 42.5 µM] | –
12 | C[C@H]1C[C@H](O)c2ccsc2S1(=O)=O | 13.5% [at 42.5 µM] | –
13 | CC(C=O)c1ccccc1 (stereo not given) | 0.589% | –
14 | Cc1c(C)c2c(c(C)c1OC(=O)CCC(=O)O)CC[C@@](C)(CCC[C@H](C)CCC[C@H](C)CCCC(C)C)O2 | 14.5% | –
15 | CC(C)=CCl | – | inactive
16 | CCCCC(CC)C(=O)O (stereo not given) | – | inactive
17 | COc1cccc(OC)c1O | 4.87% | –
18 | C=CCN1CCc2nc(N)sc2CC1 | -11.6% [at 42.5 µM] | –
19 | CCCCC/C=C\C/C=C\CCCCCCCC(=O)O | – | inactive
20 | O=C(NCCCN1CCOCC1)c1ccc(Cl)cc1 | 4.16% [at 42.5 µM] | –

Row | Structure (SMILES) | activity change, negative = cytotoxicity | Potency
21 | Cc1ccc(C(N)=O)cc1N | 6.33% | –
22 | OCCCO | -2.18% | –
23 | CC/C=C/CCO | -3.14% | –
24 | CCCCCCCC/C=C\CCCCCCCC(=O)N(CCO)CCO | -5.73% | –
25 | CC(=O)/C=C/C=C1/C2CCC(C2)C1(C)C (stereo not given) | 1.12% [at 42.5 µM] | –
26 | COc1cc2c(N3CCN(C(=O)Nc4ccc(OC(C)C)cc4)CC3)ncnc2cc1OCCCN1CCCCC1 | 4.7% [at 42.5 µM] | –
27 | CCCCCCOCCOCCO | – | inactive
28 | CCCCOc1ccc(C(=O)CCN2CCCCC2)cc1 | 10.7% [at 42.5 µM] | –
29 | CN1[C@@H]2CC[C@H]1CC(NC(=O)n1c(=O)[nH]c3ccccc31)C2 (stereo not given in full) | 1.03% [at 42.5 µM] | –
30 | O=C1c2c(O)ccc(O)c2C(=O)c2c(NCCNCCO)ccc(NCCNCCO)c21 | 6.64% [at 42.5 µM] | –
31 | CC(C)C(O)C(C)(C)CO (stereo not given) | 18.8% | –
32 | O=C(c1ccccc1)c1ccc(O)c(O)c1O | – | inactive
33 | CC(=O)c1ccccc1 | – | inactive
34 | CCCCCCCCC(=O)O | – | inactive
35 | O=C(CCCCCCCCc1cccnc1)N1CCC(C=C(c2ccccc2)c2ccccc2)CC1 | -0.678% | –
36 | O=C(Nc1ccccc1)c1cc([N+](=O)[O-])ccc1Cl | 10.5% | –
37 | Cc1[nH]cnc1C[C@H]1CCc2c(C)c3ccccc3n2C1=O | -3.53% | –
38 | O=CCc1ccccc1 | – | inactive
39 | NCCCOCCOCCOCCCN | -9.2% | –
40 | Cc1cc2nc(N)sc2cc1C | -4.85% | –
